Compound activity deposited in PubChem by National Center for Advancing Translational Sciences (NCATS).
Only some compounds are listed: those with a hit (about 3.1% of all), similar ones and a draw of the others.
uPA generation: blocks generation of uPA at the cell surface. hit rate 0.31% among 330,000. Potency, µM (highest dose often 38.3 µM), most hits filed as inhibitors. cell surface uPA generation assay, qHTS; active = well fitted inhibition curve with a large enough effect; inconclusive = small, poorly fitted or top-dose-only effect; inactive = no such curve, though single readings can be large or run the other way; tested in mouse RAW 264.7 cells; note: nearly all actives have a fitted effect of over 55% in size
TSHR antag: blocks TSH signaling through the human TSH receptor. P16473. TSHR-expressing cells, TSH-stimulated cAMP HTRF, 2 h; active compounds read low. activity change, negative = inhibition, % at 11.5 µM. hit rate 0.2% among 330,000;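 active = activity change below a set negative limit, meaning inhibition stronger than a set level, cut at about -70% in these data; inconclusive = activity change between two set negative limits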
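TSHR-expressing cells, 200/well, pre-treated with compound, then stimulated with EC80 TSH (4nM final) for 2 hours at 37 deg C. cAMP measured by competitive HTRF: anti-cAMP cryptate antibody in lysis buffer plus cAMP-d2, read after 30 minutes at room temperature.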
TSG101-PTAP inh: blocks PTAP/TSG101 interaction to inhibit HIV-1 budding | Q99816 | Fluorescence polarization, FITC-PTAP peptide / Tsg101 binding | Potency, µM (highest dose often 115 µM), most hits filed as inhibitors | 340,000 tested, under 10 active | AID 493005; active = well fitted inhibition curve with a large enough effect in the main read-out, with a control signal flat, not every such curve was filed as active; inconclusive = small, poorly fitted or top-dose-only effect, or effect the other way, or a change in a side signal; inactive = no such curve, though single readings can be large or run the other way
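Compounds were pin-transferred onto Tsg101 binding domain (10 uM final) in HEPES pH 7.5 buffer, then FITC-PTAP peptide was added at 50 nM final. After 20 min at RT, polarization reported peptide displacement across a qHTS concentration series.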
VDR inhibitor: vitamin D3 receptor (human) inhibition. Potency, µM, actives largely listed as inhibitors. P11473. VDR-SRC2-3 peptide fluorescence polarization, 2 h. hit rate 0.93% among 400,000
Target sequence (P11473 whole entry, looked up): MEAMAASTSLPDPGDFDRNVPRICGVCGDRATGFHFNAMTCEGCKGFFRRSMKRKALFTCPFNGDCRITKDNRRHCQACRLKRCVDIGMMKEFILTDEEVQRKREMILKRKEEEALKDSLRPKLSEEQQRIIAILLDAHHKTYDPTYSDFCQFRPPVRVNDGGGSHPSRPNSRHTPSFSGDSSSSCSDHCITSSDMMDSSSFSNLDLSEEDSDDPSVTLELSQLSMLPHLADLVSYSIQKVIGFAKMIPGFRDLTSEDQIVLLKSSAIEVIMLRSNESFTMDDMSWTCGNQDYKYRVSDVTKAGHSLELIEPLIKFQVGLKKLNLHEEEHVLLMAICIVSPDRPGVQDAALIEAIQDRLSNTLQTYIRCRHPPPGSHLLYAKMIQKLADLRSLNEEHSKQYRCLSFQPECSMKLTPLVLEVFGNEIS
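FP read-out; VDR + SRC2-3 coactivator peptide; 23 nl compound by pintool; 2 h RT incubation; reagents held at 4 deg C, protected from light.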
PLK1 PBD inh: blocks phosphopeptide binding to human PLK1 polo-box domain; hit rate 2.8% among 360,000; Plk1 PBD binding of FITC phosphopeptide, fluorescence polarization; P53350; Potency, µM, hits mostly inhibitors; note: series mostly up to about 57 µM; nearly all actives have a fitted effect of over 65% in size
Numbers stand for hits. Unless noted, calls come from the whole dose curve; as a rule, active = well fitted curve in the direction sought with a large enough effect; inconclusive = small, poorly fitted or top-dose-only effect, or another doubt; inactive = no such curve, though single readings can be large; an effect the other way counts as inactive or inconclusive.

How did CCC(NC(=O)Nc1ncccc1C)(C(F)(F)F)C(F)(F)F do in these assays?
uPA generation: inactive; TSHR antag: inactive; TSG101-PTAP inh: inactive; VDR inhibitor: inactive; PLK1 PBD inh: inactive

How did COc1ccc(S(=O)(=O)NC2CCCCC2)cc1-n1cnnn1 do in these assays?
uPA generation: inactive; TSHR antag: inactive; TSG101-PTAP inh: inactive; VDR inhibitor: inactive; PLK1 PBD inh: 26.7µM

How did O=C(c1csnn1)N1CCC2(CCN(Cc3ccccc3)CC2)CC1 do in these assays?
VDR inhibitor: inactive

Results for COc1cc(/C=C2/C(=N)N3N=C(C)SC3=NC2=O)ccc1OS(=O)(=O)c1ccc(C)cc1 ?
uPA generation: inactive; TSHR antag: inactive; TSG101-PTAP inh: inactive; VDR inhibitor: inactive; PLK1 PBD inh: 21µM

Results for CC(=O)NC1C(=O)N(CCN2CCOCC2)c2ccc(Br)cc21 (stereo not drawn) ?
uPA generation: inactive; TSHR antag: inactive; TSG101-PTAP inh: inactive; VDR inhibitor: inconclusive; PLK1 PBD inh: inactive

Results for COc1cc(/C=C2/C(=O)NN(c3ccc(Cl)c(Cl)c3)C2=O)cc([N+](=O)[O-])c1O ?
uPA generation: inactive; TSHR antag: inactive; TSG101-PTAP inh: inactive; VDR inhibitor: 56µM; PLK1 PBD inh: 12µM

Results for COc1ccc(C2CC2/C(=N/O)c2ccccc2)cc1 (stereo not drawn) ?
uPA generation: inactive; TSHR antag: inactive; TSG101-PTAP inh: inactive; VDR inhibitor: 20µM; PLK1 PBD inh: 13.4µM

What do the screens show for `CCOC(=O)c1[nH]c2cc(OC)c(OC)cc2c1NC(=O)c1ccc2c(c1)OCO2`?
TSHR antag: -75; TSG101-PTAP inh: inactive; VDR inhibitor: inactive; PLK1 PBD inh: inactive

What do the screens show for `CCCOc1ccc(-c2nc(=S)[nH][nH]2)cc1`?
TSHR antag: inactive; TSG101-PTAP inh: inactive; VDR inhibitor: 89.1µM; PLK1 PBD inh: inconclusive

Results for COc1ccccc1/C=C/C(=O)Nc1nc2n(n1)C(c1ccc(F)cc1)C=C(c1ccccc1)N2 (stereo not drawn) ?
VDR inhibitor: inactive

How did CCCCC#Cc1ccc2c(c1)COc1c3ccccc3nn1-2 do in these assays?
uPA generation: inactive; TSHR antag: inactive; TSG101-PTAP inh: inactive; VDR inhibitor: inactive; PLK1 PBD inh: inactive

How did O=C1NC(=S)SC1=Cc1cc(Br)ccc1O do in these assays?
uPA generation: inactive; TSG101-PTAP inh: inactive; VDR inhibitor: inconclusive; PLK1 PBD inh: 26.7µM

Results for Brc1ccccc1-c1nnc2sc(-c3ccc4c(c3)OCCO4)nn12 ?
uPA generation: inactive; TSHR antag: inactive; TSG101-PTAP inh: inactive; VDR inhibitor: inactive; PLK1 PBD inh: inactive

Results for Cc1cc(C)c(NC(=O)CCCCCNC2CCCCC2)c(C)c1 ?
uPA generation: inactive; TSHR antag: inactive; TSG101-PTAP inh: inactive; VDR inhibitor: inactive; PLK1 PBD inh: 27µM

Results for Cc1noc(C)c1-c1nccc(Nc2ccc(F)cc2)n1 ?
VDR inhibitor: inactive

What do the screens show for `CN(C)C(=O)c1ccc(-c2ccc3ncnc(N4CCC(C(=O)O)CC4)c3c2)cc1`?
VDR inhibitor: inactive

Results for Cc1cc(C)cc(OCC(=O)OCC(=O)N(CC(C)C)c2c(N)n(Cc3ccccc3)c(=O)[nH]c2=O)c1 ?
uPA generation: inactive; TSHR antag: inactive; TSG101-PTAP inh: inactive; VDR inhibitor: inactive; PLK1 PBD inh: inactive

Results for CCCc1nc2c(s1)CCc1onc(-c3ccc(OC)cc3)c1-2 ?
uPA generation: inactive; TSG101-PTAP inh: inactive; VDR inhibitor: inconclusive; PLK1 PBD inh: 26.7µM

Results for CN(C)S(=O)(=O)c1cccc(C(=O)Nc2cc(S(=O)(=O)N3CCOCC3)ccc2N2CCCC2)c1 ?
uPA generation: inactive; TSG101-PTAP inh: inactive; VDR inhibitor: 45µM; PLK1 PBD inh: 5.3µM

What do the screens show for `COc1ccc(NC(=O)C2CCN(C(=O)c3ccccc3)CC2)c(OC)c1`?
uPA generation: inactive; TSHR antag: inactive; TSG101-PTAP inh: inactive; VDR inhibitor: inactive; PLK1 PBD inh: inactive

What do the screens show for `Cn1sc(=O)n(Cc2ccccc2)c1=O`?
VDR inhibitor: 5.01µM

How did O=C(NCCc1ccc(Cl)cc1)c1cccn1-c1nnc(N2CCCC2)s1 do in these assays?
VDR inhibitor: inactive

What do the screens show for `COC(=O)c1sc(NC(=O)c2cccc([N+](=O)[O-])c2)c(C(N)=O)c1C`?
uPA generation: inactive; TSHR antag: inactive; TSG101-PTAP inh: inactive; VDR inhibitor: inactive; PLK1 PBD inh: 27µM

Results for CC(=O)OCC(NC(=O)C(COCc1ccccc1)NC(=O)OC(C)(C)C)C1OC(n2ccc(=O)[nH]c2=O)C(OC(C)=O)C1OC(C)=O (stereo not drawn) ?
VDR inhibitor: inactive

What do the screens show for `O=C1NC(=O)/C(=C/c2ccc(N3CCOCC3)o2)N1`?
uPA generation: inactive; TSHR antag: inactive; TSG101-PTAP inh: inactive; VDR inhibitor: 79.4µM; PLK1 PBD inh: inactive

How did CN(Cc1c(F)cccc1Cl)C(=O)c1ccc2ccccc2n1 do in these assays?
uPA generation: inactive; TSHR antag: inactive; TSG101-PTAP inh: inactive; VDR inhibitor: inactive; PLK1 PBD inh: inactive

What do the screens show for `Cc1ccccc1CSc1nc2c(sc3ccccc32)c(=O)n1CCCC(=O)NCCCOC(C)C`?
VDR inhibitor: inactive

Results for CCOC(=O)c1cc(-c2ccc(C)cc2)n(CCC(=O)Nc2ccc(OC)c(OC)c2)c1C ?
VDR inhibitor: inactive

How did O=C(Nc1nc(=O)n(C(=O)c2cccc(C(F)(F)F)c2)s1)c1ccccc1 do in these assays?
uPA generation: inactive; TSHR antag: inactive; TSG101-PTAP inh: inactive; VDR inhibitor: 14µM; PLK1 PBD inh: 17µM

Results for CC(C)(C)NC(=O)C(=O)NCCC1=CCCCC1 ?
uPA generation: inactive; TSHR antag: inactive; TSG101-PTAP inh: inactive; VDR inhibitor: inactive; PLK1 PBD inh: 21.2µM

How did CS/C(=N\S(=O)(=O)c1cccs1)NC(=O)CSc1nc2ccccc2s1 do in these assays?
uPA generation: inactive; TSHR antag: inactive; TSG101-PTAP inh: inactive; VDR inhibitor: inconclusive; PLK1 PBD inh: 11µM

What do the screens show for `C[N+]1(C)CCC(=C2c3ccccc3CC(=O)c3sccc32)CC1`?
TSHR antag: inactive; TSG101-PTAP inh: inactive; VDR inhibitor: inactive; PLK1 PBD inh: 38µM

How did CC(=O)Nc1nc(=S)n(-c2ccccc2)[nH]1 do in these assays?
uPA generation: inactive; TSHR antag: inactive; TSG101-PTAP inh: inactive; VDR inhibitor: inactive; PLK1 PBD inh: 27µM

What do the screens show for `c1ccc2c(c1)OCC(c1nnc3sc(-c4ccc5c(c4)OCO5)nn13)O2` (stereo not drawn)?
uPA generation: inactive; TSHR antag: inactive; TSG101-PTAP inh: inactive; VDR inhibitor: inconclusive; PLK1 PBD inh: 6.7µM

How did Cc1ccc(S(=O)(=O)N2C[C@H]3C(=O)C[C@@H](c4ccccc4)N(S(=O)(=O)c4ccccc4C)[C@H]3C[C@H]2c2ccccc2)cc1 do in these assays?
PLK1 PBD inh: inactive

What do the screens show for `CC(=O)NCCC(=O)N(C)CC1CCN(CCc2cccc(C(F)(F)F)c2)CC1`?
uPA generation: inactive; TSHR antag: inactive; TSG101-PTAP inh: inactive; VDR inhibitor: inconclusive; PLK1 PBD inh: 21µM
